Drawing on PubChem BioAssay AID2284095 (EPA ToxCast), this text covers outcome and AC50 for 3 molecules.

Each structure is given as a SMILES string. Inconclusive results are not listed. Active and inactive are the calls of the source. Rule for the calls: active = hit-call score of the fitted dose curve at least 0.9, where 1 is the maximum; inconclusive = response in the unintended direction; inactive = score below 0.9.

Chain of human Chymotrypsin Serine Peptidase, ELANE (gene 1991) (P08246 whole entry, looked up): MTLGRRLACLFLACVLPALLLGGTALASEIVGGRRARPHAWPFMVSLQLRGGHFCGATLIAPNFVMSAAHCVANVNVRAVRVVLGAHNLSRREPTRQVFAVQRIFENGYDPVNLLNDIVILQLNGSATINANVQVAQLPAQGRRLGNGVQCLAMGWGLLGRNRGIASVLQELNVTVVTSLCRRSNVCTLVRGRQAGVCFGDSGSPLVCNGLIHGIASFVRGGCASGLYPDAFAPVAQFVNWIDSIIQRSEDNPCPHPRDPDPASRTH

This assay has as its target human Chymotrypsin Serine Peptidase, ELANE (gene 1991) (UniProt P08246). Briefly: ERF_FR_ENZ_hELANE: Eurofins (ERF) Enzymatic Neutrophil Elastase LeadHunter Assay for human Chymotrypsin Serine Peptidase. How it is done: ERF_FR_ENZ_hELANE is a biochemical, single-readout assay that uses extracted gene-proteins in a cell-free assay. Measurements were taken 0.5 hour after chemical dosing in a 96-well plate. See Neutrophil Elastase Human Chymotrypsin Serine Peptidase Enzymatic Assay, Cerep.ERF_FR_ENZ_hELANE is an assay component calculated from the ERF_FR_ENZ_hELANE assay. It is designed to measure enzyme activity using a type of enzyme reporter as detected by absorbance with spectrophotometry technology.Data from the assay component ERF_FR_ENZ_hELANE was analyzed at the assay endpoint, ERF_FR_ENZ_hELANE, in the positive analysis fitting direction relative to DMSO as the negative control and baseline of activity. Using a type of enzyme reporter, loss-of-signal activity can be used to understand changes in enzymatic activity as they relate to gene ELANE. To generalize the intended target to other relatable targets, this assay endpoint is annotated to the protease intended target family, where the subfamily is serine peptidase.
Human cells are incubated for 30 minutes at 37 C with MeOSAAPV-pNa (0.4 mM) as sunstrate and 3',4'dichloroisocoumarin as control inhibitor. Test Sample Requirements: Minimum for 1) Screen: 60 ul of 10 mM stock -OR- 1 mg (pre-weighed) for 10 uM final testing. 2) Dose Response: 90 ul of 10 mM stock -OR- 1 mg (pre-weighed) for a top concentration at 10 uM.
Take `COc1cc(/C=C/C(=O)CC(=O)/C=C/c2ccc(O)c(OC)c2)ccc1O`: the outcome was inactive.

Consider `O=C(/C=C/c1ccc(O)cc1)CC(=O)/C=C/c1ccc(O)cc1`, for which the AC50 is 8.6 µM (active).

On to `COc1cc(CCC(=O)CC(=O)CCc2ccc(O)c(OC)c2)ccc1O`, for which the molecule was called inactive.
